Compound activity from PubChem.
Most compounds without a hit are left out; they make up all but 0.43% or so of the library.
GLA inh pH 4.5 = alpha-galactosidase A (human) inhibition, pH 4.5; AID 1467; purified enzyme, 4-MU-alpha-Gal fluorescence, pH 4.5; activity change, negative = inhibition, % at 105 µM; P06280; 230,000 tested, under 10 active;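 also: 0% = full activity with enzyme and -100% = basal without enzyme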
Target sequence (P06280 whole entry, looked up): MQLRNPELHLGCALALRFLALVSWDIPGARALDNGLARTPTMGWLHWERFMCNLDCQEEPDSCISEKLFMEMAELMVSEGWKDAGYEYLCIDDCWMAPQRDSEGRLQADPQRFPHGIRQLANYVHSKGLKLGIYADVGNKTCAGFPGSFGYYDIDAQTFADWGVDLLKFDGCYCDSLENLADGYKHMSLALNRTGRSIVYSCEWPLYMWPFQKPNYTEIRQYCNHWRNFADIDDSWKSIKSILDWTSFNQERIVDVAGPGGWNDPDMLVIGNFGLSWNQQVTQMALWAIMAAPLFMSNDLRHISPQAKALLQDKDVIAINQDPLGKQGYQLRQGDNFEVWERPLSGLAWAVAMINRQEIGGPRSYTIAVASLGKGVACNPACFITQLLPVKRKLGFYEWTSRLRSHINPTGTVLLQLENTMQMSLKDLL
GAA inh = alpha-glucosidase (human) inhibition; purified human GAA, 4-MU-alpha-glucoside fluorescence; P10253; Potency, µM (highest dose often 76.9 µM), for inactives: at the highest dose activity change, negative = inhibition, most hits filed as inhibitors; 0.005% of 200,000 active;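 also: potency is read from the fitted curve at half-maximal effect; plate controls were uninhibited enzyme wells for no effect and no-enzyme background for full effect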
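Fluorogenic assay: 4 nM human alpha-glucosidase with 400 uM 4-methylumbelliferyl-alpha-D-pyranoside in 50 mM citrate/phosphate, 0.005% Tween-20, pH 5.0, 20 min at room temperature. Compounds tested up to 77 uM; AC50 from Hill fits.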
GAA glycogen = alters human alpha-glucosidase cleavage of glycogen | P10253 | recombinant GAA, glycogen substrate, Amplex Red glucose oxidase fluorescence | Potency, µM (highest dose often 76.4 µM), for inactives: top-dose activity change, negative = inhibition, most hits filed as inhibitors | 0.38% of 300,000 active | AID 2100;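 also: potency is read from the fitted curve at half-maximal effect; 0% = full enzyme reaction and -100% = no-enzyme basal signal; the screen sought inhibitors and activators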
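qHTS, 1536-well; enzyme 4 nM final; cpd up to 77 uM; substrate bovine liver glycogen 30 ug; 50 mM citrate/phosphate pH 5.0, 0.01% Tween-20; 37 C, 40 min; Amplex Red detection 45 min RT; Hill fit → AC50.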
aGlu spleen mod = lysosomal alpha-glucosidase (human) modulation | 0.006% of 240,000 active | human spleen homogenate, 4-MU-alpha-glucoside fluorescence | P10253 | AID 2112 | Potency, µM (series often up to 79.9 µM), without a hit: at the top dose activity change, negative = inhibition, usual class: inhibitors;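 also: potency is read from the fitted curve at half-maximal effect; 0% = enzyme with vehicle and -100% = no enzyme basal signal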
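AC50 values come from Hill-equation fits of concentration-response data, normalized to no-enzyme and full-activity controls. Enzyme source: 1 ug human spleen homogenate; 1 mM fluorogenic 4-MU glucoside, pH 5.0 citrate buffer, 37 C, 40 min.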
aGal spleen mod = inhibitors or activators of human alpha-galactosidase in spleen homogenate; P06280; human spleen homogenate, 4MU-alpha-Gal fluorescence, 40 min; Potency, µM (top dose mostly 80 µM), for inactives: at the highest dose activity change, negative = inhibition, usual class: inhibitors; 0.008% of 240,000 active; AID 2107;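 also: potency is read from the fitted curve at half-maximal effect; 0% = enzyme with vehicle and -100% = no enzyme basal signal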
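qHTS titration in buffer at pH 5.0. Alpha-galactosidase activity in spleen homogenate was measured via 4-methylumbelliferone release from 1 mM fluorogenic substrate after 40 min at 37C and a pH 10 stop. AC50 came from Hill fits of control-normalized data.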
N370S GC = N370S glucocerebrosidase modulation, Gaucher chaperone candidate. 0.092% of 330,000 active. N370S GC spleen homogenate, 4MU-glucoside fluorescence. Potency, µM (top dose mostly 59.4 µM), for the others: at the top dose activity change, negative = inhibition, hits mostly inhibitors. P04062;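 also: potency is read from the fitted curve at half-maximal effect; 0% = full enzyme activity and -100% = no enzyme basal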
The depositor's hits bear a star; ? = inconclusive; · = not tested or not shown; [ ] = another dose, or the depositor's remark. Calls follow the shape of the dose curve; as a rule, active = well fitted curve in the direction sought with a large enough effect; inconclusive = small, poorly fitted or top-dose-only effect, or another doubt; inactive = no such curve, though single readings can be large; an effect the other way counts as inactive or inconclusive.

SMILES | GLA inh pH 4.5 | GAA inh | GAA glycogen | aGlu spleen mod | aGal spleen mod | N370S GC
COc1ccccc1C1CC(=O)Oc2cc3c(cc21)OCO3 (stereo unspecified) | -9 | · | · | 6%[119 µM] | 0%[119 µM] | 3%[89.1 µM]
NC(=O)c1ccc(N2CCN(c3ccc(O)cc3)CC2)c([N+](=O)[O-])c1 | 5 | 10% | 5µM* | -3% | 0% | -9%
CC(=O)N1CCN(c2ccc(NCc3ccc(C)cc3)cc2)CC1 | 3 | -9% | 20µM* | -3% | 9% | -10%
O=C(NNC(=O)c1cccs1)c1ccco1 | -2 | ? | 4% | 4% | 19% | 3%
O=C(C1=C[C@H](c2ccc(C(F)(F)F)cc2)C[C@H](OCc2ccc(CO)cc2)O1)N1CCN(Cc2ccc3c(c2)OCO3)CC1 | -24 | · | -18% | -8% | 6% | -29%
COc1cc(-c2nc3cnccn3c2Nc2c(C)cccc2C)ccc1O | -2 | -1% | 14µM* | 0% | -3% | 0%
Cc1ccccc1-c1nc(NCc2cccs2)c2ccccc2n1 | · | · | · | 2% | 3% | 7.1µM*
CCn1c2ccccc2c2cc(CN3CCN(Cc4cc(OC)ccc4O)CC3)ccc21 | -9 | -15% | 7.9µM* | -1% | 1% | -12%
COc1ccc(Nc2nc(-c3ccccc3)nc3ccccc23)cc1S(=O)(=O)N1CCOCC1 | -11 | · | -11% | -1% | 7% | 14µM*
COc1cccc(CNc2ccc(Br)cn2)c1O | -22 | -13% | ? | -3% | -3% | 1%
CC1CCc2c(nc3ncnn3c2NCCc2ccccc2F)C1 (stereo unspecified) | -5 | 10% | 4µM* | 2% | -12% | -28%
CCS(=O)(=O)Nc1c(C(=O)OC)[nH]c2ccccc12 | 6 | -3% | 4.5µM* | -1% | 7% | -4%
Clc1ccc(Sc2cc(Cl)c(Cl)cc2Cl)cc1 | · | · | · | -1% | 1% | -2%
COc1ccc(NC(=S)N(CCCN2CCOCC2)Cc2cn(C)c3ccccc23)cc1 | 8 | -4% | -24% | -12% | 7% | 0%
Cc1ccc(S(=O)(=O)N/N=C/c2cc([N+](=O)[O-])ccc2O)cc1[N+](=O)[O-] | -8 | -12% | -6% | 7% | 4% | 2%
COc1ccc(C2C(CC(=O)O)=C(O)C(=O)N2c2ccccc2)cc1 (stereo unspecified) | -18 | 8% | 14µM* | -1% | 18% | -13%
O=C1NCCCC2c3cc(O)c4ccccc4c3OC12N1CCCCC1 (stereo unspecified) | 0 | 11% | 25µM* | -5% | -7% | 12%
Fc1ccccc1-c1nc(NCc2ccccc2)c2ccccc2n1 | -18 | · | -12% | -17% | 5% | 13µM*
c1ccc(Nc2nc(-c3ccccc3)nc3ccccc23)cc1 | · | · | 4%[76.3 µM] | · | · | ?
O=c1cc(-c2ccc(C3CCCCC3)cc2)[nH][nH]1 | 0 | -3% | 16µM* | 9% | 14% | 7%
CN(C)C(=O)NC1CCCCCCC1 | · | · | · | -3% | 5% | -6%
O=c1c(OC2OC(CO)C(O)C(O)C2O)c(-c2ccc(O)c(O)c2)oc2cc(O)cc(O)c12 (stereo unspecified) | -3 | -1%[15.4 µM] | 13µM* | -1% | -5% | -13%
COc1cc(C2C(C#N)=C(N)Oc3n[nH]c(-c4cccs4)c32)cc(OC)c1O (stereo unspecified) | -1 | · | 18µM* | 8% | 8% | -2%
COc1ccccc1CNc1ncnc2ccc(-c3ccccc3OC)cc12 | · | · | · | -5% | -2% | -4%
OC[C@@H]1O[C@H](OC2[C@@H](O)[C@@H](O)[C@@H](O)O[C@@H]2CO)[C@H](O)[C@@H](O)[C@@H]1OC1O[C@H](CO)[C@@H](O)[C@H](O)[C@@H]1O (stereo partly specified) | · | · | · | -3% | 8% | 5%
SMILES | GLA inh pH 4.5 | GAA inh | GAA glycogen | aGlu spleen mod | aGal spleen mod | N370S GC
O=C(c1ccccc1)N1CCN(c2ccc(NCc3ccc4c(c3)OCO4)cc2)CC1 | -3 | -4% | 28µM* | -1% | -2% | -2%
C=C(C#N)C(=O)OCC | · | · | · | 3% | 9% | 9%
S=C(NNC(=S)Nc1ccccc1)Nc1ccccc1 | · | · | ? | · | · | 1%
O=C(CC(c1ccccc1)c1cc(Br)ccc1O)NCCN1CCOCC1 (stereo unspecified) | 5 | 0% | 28% | -27% | 40µM* | 6%
Cc1ccc2[nH]c(C)c(/C=N/Nc3nc4ccccc4s3)c2c1 | 1 | -1% | 16µM* | -13% | -4% | 15%[12.8 µM]
CCCCC/C=C\C/C=C\C=C\[C@@H](O)C/C=C\CCCC(=O)O | -2 | · | · | 1% | -2% | 0%
O=C1c2c(O)cc(O)cc2O[C@H](c2ccc(O)c(O)c2)C1O (stereo partly specified) | · | · | · | 4% | -13% | -4%
Cc1ccc(S(=O)(=O)Nc2nc(C)c(NC(=O)OCCCl)s2)cc1 | 4 | -4% | 22µM* | -6% | -7% | 4%
Cc1c(NC2=C(Cl)C(=O)N(c3ccccc3)C2=O)c(=O)n(-c2ccccc2)n1C | -4 | 0% | 10µM* | -3% | -5% | -12%
Cc1cccc(-c2ccc(C=Nc3c(C)n(C)n(-c4ccccc4)c3=O)o2)c1 | 0 | -16% | 4µM* | 4% | 6% | 1%
CC(C)NC(=O)C1=NN(c2ccccc2)C(=O)CC1 | · | · | 5% | · | · | -4%
OC[C@H]1OC(O)[C@@H](O)[C@@H](O)[C@H]1O (stereo partly specified) | · | · | · | 11% | 7% | -7%
CCNc1nc(NCC)nc(N(C)N)n1 | 6 | -2% | 35µM* | 1% | 8% | 4%
CC1N(C)c2cccc3cccc(c23)N1C | 3 | 5% | 12µM* | 4% | 9% | 1%
C#CCOCCOCCOCCNc1nc(N2CCN(C(=O)CCCCCCCCCCNC(=O)[C@@H](CCC(=O)O)n3cc(CCCCCN)nn3)CC2)nc(N2CCN(C(=O)CCCCCCCCCCNC(=O)[C@H](CO)n3cc(CCCCCN)nn3)CC2)n1 | · | · | · | · | · | -23%
COc1cc(/C=N\Nc2nc3ccccc3[nH]2)cc(OC)c1OC | 1 | 0% | 16µM* | 5% | 5% | -2%
Cc1cc(C(F)(F)F)nn1CC(=O)NNC(=S)Nc1ccc(F)cc1 | -1 | 0% | 40µM* | 0% | 4% | ·
COC(=O)[C@H](Cc1ccccc1)NC(=O)[C@@H](C)CO | · | · | · | -1%[17.4 µM] | -3%[17.5 µM] | 14%[12.8 µM]
COc1ccc(C(=O)c2ccccc2)c2c(O)ccc(C(=O)c3ccccc3)c12 | 5 | -5% | -3% | 5% | 6% | 5%
CCCCOC(=O)c1cc(Cl)c(O)c(OC)c1 | -9 | 0% | -3% | -10% | -3% | 4%
Cc1ccn2c(C(=O)NN=C3CCCCCCC3)c(C)nc2c1 | 0 | 11% | 40µM* | 3% | -4% | -11%
O=c1c(O)cccc2cc(O)c(O)c(O)c12 | -9 | -8% | 14µM* | -2% | 3% | -4%
Cc1cccc(N2C(=O)C(Cl)=C(Nc3c(C)n(C)n(-c4ccccc4)c3=O)C2=O)c1C | -8 | 1% | ? | -11% | -26% | -1%
